Source: PubChem BioAssay (several laboratories)
Hsp90 inh – displaces geldanamycin probe from tumor Hsp90; NCI-N417 lysate Hsp90, Cy3B-geldanamycin FP displacement; AID 429; inhibition, % at 30 µM; actives 0.35% (n = 64,000); P07900;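 active = inhibition above 50%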
Cdc25B block – inhibitors of human Cdc25B phosphatase; actives 0.1% (n = 65,000); inhibition, %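 (compounds tested at 10 µM final in the well)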; AID 368; recombinant Cdc25B, OMFP fluorescence Ex485/Em525; P30305; in the data active = inhibition above about 50%
MMP-13 inhibitor – blocks human MMP13 activity. P45452. MMP-13 fTHP FRET cleavage, Mca fluorescence. actives 0.07% (n = 65,000). inhibition, % at 4 µM;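 active = inhibition above the mean of compound-free control plate wells plus 3 SD, cut at about 14% in these data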
M1 agonist – activates the M1 muscarinic receptor | B-score at 10 µM | actives 3% (n = 64,000) | CHO-M1 cells, Fluo-4 calcium fluorescence, agonist mode; active compounds read high | AID 626;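 active = fluorescence rise, raw or as B-score row- and column-corrected plate score, outside the 99.7% band of its plate's samples, either direction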
M1 antag – antagonists of rat M1 muscarinic receptor; P08482; CHO-M1 cells, Fluo-4 calcium, ACh EC80 antagonist mode; active compounds read low; B-score at 10 µM; actives 3.4% (n = 64,000); AID 628;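 active = calcium fluorescence response, raw or row-and-column corrected B-score, differing from the plate sample mean either way at a set confidence level, mostly lower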
Target sequence (P08482 whole entry, looked up): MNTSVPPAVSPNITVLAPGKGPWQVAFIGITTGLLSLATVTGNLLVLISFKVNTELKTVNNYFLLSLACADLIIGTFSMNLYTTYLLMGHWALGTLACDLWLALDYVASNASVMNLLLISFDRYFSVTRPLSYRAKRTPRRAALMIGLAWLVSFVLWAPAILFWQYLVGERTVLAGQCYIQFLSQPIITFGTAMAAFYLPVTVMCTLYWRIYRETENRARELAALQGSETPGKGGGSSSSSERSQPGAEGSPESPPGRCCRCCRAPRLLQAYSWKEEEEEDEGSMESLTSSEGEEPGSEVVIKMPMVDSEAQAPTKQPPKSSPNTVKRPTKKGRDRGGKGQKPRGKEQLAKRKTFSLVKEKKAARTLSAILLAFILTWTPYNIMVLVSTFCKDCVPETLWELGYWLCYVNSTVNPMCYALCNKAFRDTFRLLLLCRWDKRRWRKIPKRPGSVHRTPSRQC
MKP-1 inh – inhibitors of human MKP-1 phosphatase | recombinant MKP-1, OMFP hydrolysis fluorescence | P28562 | actives 0.15% (n = 65,000) | inhibition, %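 (compounds tested at a single concentration somewhere between 10 and 100 µM)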;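 active = inhibition above about 50%, limit read from the data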
M1 antag confirm – confirmation of rat M1 muscarinic receptor antagonists; shares compounds with M1 antag; CHO-M1 cells, Fluo-4 calcium, ACh EC80 antagonism; active compounds read low; calcium response (max-min fluorescence) at 10 µM; actives 43% (n = 1,700); AID 677;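 active = calcium response below the same-plate mean of wells given acetylcholine alone at its 80%-effect dose, minus 3 SD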
mGluR4 antag – selectivity test for M1 antagonists: human mGluR4 receptor. shares compounds with M1 antag. CHO-mGluR4 calcium flux, Fluo-4 fluorescence, glutamate EC80; active compounds read low. fluorescence response (max-min) at 10 µM. actives 0.9% (n = 1,700);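 active = fluorescence response below the plate's average for near-maximal glutamate wells, less 3 SD of those wells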;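 also: raw unnormalized fluorescence span taken in the window right after glutamate addition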
A number is an active result; i = inactive; nt = no result given. Hits are enriched below; roughly 6.1% of the tested compounds scored in any of these assays.

SMILES | Hsp90 inh | Cdc25B block | MMP-13 inhibitor | M1 agonist | M1 antag | MKP-1 inh | M1 antag confirm | mGluR4 antag
O=C(c1cc2nc(-c3ccco3)cc(C(F)(F)F)n2n1)N1CCN(c2ccccc2)CC1 | i | i | i | i | i | i | nt | nt
Cc1ccc(-c2nc(C(=O)NC3CCCCCC3)no2)cc1 | i | i | i | i | i | i | nt | nt
COc1ccc2nc(N3CCCCC3)c(C#N)cc2c1 | i | i | i | i | i | i | nt | nt
CCN(CC)CCN(CC)Cc1ccccc1Br | i | i | i | i | -3.3 | i | i | i
Cc1noc(C)c1C(=O)N1CCN(C(=O)c2sc3cc(Cl)ccc3c2Cl)CC1 | i | i | i | i | -4 | i | i | i
C=CCn1c(SCc2ccccc2C#N)nnc1-c1ccccc1O | i | i | i | i | i | i | nt | nt
COc1ccc(CCNC(=O)CCn2c(SCC#N)nc3ccccc3c2=O)cc1OC | i | i | i | i | i | i | nt | nt
CCCC(CCC)C(=O)OC1C[C@H]2CC[C@@H](C1)[N+]2(C)C (some centres not stated) | i | i | i | i | -15.2 | i | 30.3 | i
CCOC(=O)c1ccc(NC(=O)NS(=O)(=O)c2ccc(C)cc2)cc1 | i | i | i | i | i | i | nt | nt
CCN(CCCNC(=O)c1c(C)cc(=O)oc1C)c1ccccc1 | i | i | i | i | -3.9 | i | i | i
Cc1ccc(-c2nc3ccccc3[nH]2)cc1NC(=O)c1ccco1 | i | i | i | i | i | i | nt | nt
O=C(c1ccco1)N1CCN(CCCCN2C(=O)c3ccccc3C2=O)CC1 | i | i | i | i | -1.4 | i | i | i
O=C(CN(CCc1ccccc1)C(=O)Cn1nnc(-c2cccs2)n1)NCc1ccco1 | i | i | i | i | i | i | nt | nt
Cc1ccc2cc3cc(C(=O)NCCCN4CCc5ccccc5C4)oc3nc2c1 | i | i | i | i | -3.45 | i | i | i
N#CCSc1nc2scc(-c3cccs3)c2c(=O)n1CCc1ccccc1 | i | i | i | i | -3.28 | i | i | i
CCN(CC)CCCn1c(C)cc2c(c1=O)C(c1cccc(Cl)c1)C(C#N)=C(N)O2 (configuration not stated) | i | i | i | i | -4.9 | i | i | i
O=C1OC(N2CCN(C(=O)c3ccco3)CC2)c2ccccc21 (configuration not stated) | i | i | i | i | -3.8 | i | i | i
CC1CCN(Cc2ccc(NC(=O)C3CCN(c4nnc(-n5cccc5)s4)CC3)cc2)CC1 | i | i | i | i | -12.6 | i | 14.8 | i
CCOc1ccc(CN2CCNC(=O)C2CC(=O)OC)cc1 (configuration not stated) | i | i | i | i | -2.87 | i | i | i
Cc1cc(N2CCN(c3nc(N4CCOCC4)nc4ccccc34)CC2)c2ccccc2n1 | i | i | i | i | -7.1 | i | 24 | i
O=C(NCCN1CCOCC1)Nc1ccc(Cl)cc1Cl | i | i | i | i | i | i | nt | nt
CCCCN(CC)CCNC(=O)c1cc2c(=O)n(C)c3ccccc3c2n1C | i | i | i | i | -4.3 | i | 412 | i
CCN1CCN(c2cc(C)c3cc(NC(=O)c4ccc5c(c4)OCO5)ccc3n2)CC1 | i | i | i | i | -2.6 | i | 502 | i
CCOC(=O)N1CCN(Cc2nc3c(c(=O)n(C)c(=O)n3C)n2CCCc2ccccc2)CC1 | i | i | i | i | i | i | nt | nt
CSc1nc(N)c2ncn([C@@H]3O[C@H](COP(=O)(O)OP(=O)(O)OP(=O)(O)O)[C@H](O)C3O)c2n1 (some centres not stated) | i | nt | nt | nt | nt | nt | nt | nt
SMILES | Hsp90 inh | Cdc25B block | MMP-13 inhibitor | M1 agonist | M1 antag | MKP-1 inh | M1 antag confirm | mGluR4 antag
CN1CCN(C2=C(Cl)C(=O)N(Cc3ccccc3)C2=O)CC1 | i | i | i | i | -5.6 | i | 226 | i
CSc1ccc(C(C(C(=O)c2cccs2)N2CCOCC2)N2CCOCC2)cc1 (configuration not stated) | i | i | i | i | -3.44 | i | i | i
O=C(NC1CCCCC1)C(c1ccco1)N(Cc1cccnc1)C(=O)C1COc2ccccc2O1 (configuration not stated) | i | i | i | i | i | i | nt | nt
O=C(Nc1ccccc1-c1ccccc1)NC1CCN(CC(=O)N2CCOCC2)CC1 | i | i | i | i | -6 | i | 323 | i
CCCCNS(=O)(=O)c1ccc2nc(SCC(=O)Nc3sccc3C#N)[nH]c2c1 | i | i | i | i | -3.1 | i | i | i
CCOC(=O)C1CCCN(c2nc3ccccc3nc2C(C#N)C(=O)OC(C)C)C1 (configuration not stated) | i | i | i | i | i | i | nt | nt
CCOc1ccc(NC(=O)C2CC(=O)N(c3cc(C)cc(C)c3)C2)cc1 (configuration not stated) | i | i | i | i | -2.8 | i | i | i
O=C(O)CCC(=O)Nc1ccc(S(=O)(=O)Nc2nccs2)cc1 | i | i | i | i | -11.4 | i | i | i
COCCN(C(=O)COc1ccccc1)c1nnc(-c2cccnc2)s1 | i | i | i | i | -2.7 | i | i | i
Cc1c(C(=O)Nc2ccccc2)sc2nc(-c3ccccc3)cn12 | i | i | i | i | i | i | nt | nt
O=C(c1cc(-c2ccco2)on1)N1CCN(c2ccccc2)CC1 | i | i | i | i | i | i | nt | nt
CCCN(CCC)CCCNC(=O)c1cc2c(=O)n(C)c3ccccc3c2n1C | i | i | i | i | -4.4 | i | 441 | i
c1ccc(Oc2cccc(NC3=NCCC3)c2)cc1 | i | i | i | i | -3.5 | i | 393 | i
CN(C1CCCCC1)S(=O)(=O)c1ccc(-n2cnnn2)cc1 | i | i | i | i | -2.1 | i | i | i
CCn1c(=O)c(C(=O)Nn2c(C)nc3ccccc3c2=O)c(O)c2ccccc21 | i | i | i | i | -14 | i | i | i
Nc1[nH]c(=S)[nH]c(=O)c1-c1ccccc1 | i | i | i | i | -2.32 | i | i | i
COc1ccc(N=C2C(=O)Nc3ccccc32)cc1 | i | i | i | i | -4.4 | i | i | i
CCOC(=O)N1CCN(C(=O)CN(c2ccc(C)cc2)S(=O)(=O)c2c(C)noc2C)CC1 | i | i | i | i | -1.12 | i | i | i
CC(C)CC(c1nnnn1C(C)C)N1CCN(c2cccc(Cl)c2)CC1 (configuration not stated) | i | i | i | i | i | i | nt | nt
O=C(NC1CCCCC1)n1c(=O)oc2ccccc21 | i | i | i | i | -15 | i | i | i
O=C1C(Cl)=C(Nc2ccccc2O)C(=O)N1c1ccccc1 | nt | i | i | i | i | i | nt | nt
CCCCCc1cc(O)c2c(C)cc(=O)oc2c1 | i | i | i | i | i | i | nt | nt
